Bioassay records as filed in PubChem BioAssay.
FBA Mtb inh: Mtb FBA enzyme inhibitors, primary screen, biochemical, fluorescence, strain H37Rv | purified M. tuberculosis FBA, fluorescence read-out | inhibition, % at 1 µM | actives 2.3% (n = 360,000) | AID 588726, 2011
Target sequence (P9WQA3 whole entry, looked up): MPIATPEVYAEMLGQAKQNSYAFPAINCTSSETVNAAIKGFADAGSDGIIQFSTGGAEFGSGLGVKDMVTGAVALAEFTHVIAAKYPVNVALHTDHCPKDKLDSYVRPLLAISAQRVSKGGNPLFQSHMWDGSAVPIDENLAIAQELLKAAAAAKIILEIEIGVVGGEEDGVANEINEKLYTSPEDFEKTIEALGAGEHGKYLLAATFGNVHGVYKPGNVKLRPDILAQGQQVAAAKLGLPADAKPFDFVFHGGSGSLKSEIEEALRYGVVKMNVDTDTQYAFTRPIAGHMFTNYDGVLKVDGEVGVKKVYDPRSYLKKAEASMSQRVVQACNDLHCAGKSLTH
Yp Topo-I inh: Yersinia pestis topoisomerase I inhibitors, primary screen, biochemical, cleavage product accumulation, plate reader, single point; DNA topoisomerase I (Yersinia pestis CO92); Y. pestis Topo-I cleavage product accumulation; activity, % at 10 µM; actives 0.064% (n = 360,000); AID 504884, 2011; in the data active = activity above about 50%, passing the limit was not always enough
PrP 5UTR inh: inhibition of PrP 5' UTR reporter expression. inhibition, % (no concentration beside the values). cell-based PrP 5' UTR mRNA reporter, plate reader. actives 0.35% (n = 340,000); in the data active = inhibition above about 52%
PrPC surface inh: inhibitors of human cell surface prion protein PrPC, primary screen, cell-based, TR-FRET; TR-FRET read-out; inhibition, % at 13.8 µM; actives 0.43% (n = 370,000); AID 720596, 2013; Major prion protein (Homo sapiens), P04156; in the data active = inhibition above about 24%
GDH-TPI counter-1: GDH-TPI coupling enzyme inhibitors, primary screen, artefact control for M. tuberculosis FBA inhibitor project, biochemical, absorbance, full deck | GDH-TPI coupled enzyme counterscreen, NADH absorbance | inhibition, % at 4.8 µM | actives 1.2% (n = 360,000) | AID 588335, 2011; in the data active = inhibition above about 30%
Mtb hypoxia rep: PubChem AID 1159583. M. tuberculosis hypoxia-regulated fluorescent reporter, fluorescence. fluorescence inhibition, % (concentration not given with the values). actives 0.1% (n = 300,000); in the data active = fluorescence inhibition mostly above about 23%, no sharp cut-off; inactive = mostly below about 17%
Mtb FBA confirm: M. tuberculosis aldolase blockers, biochemical, fluorescence, strain H37Rv, confirmation; shares compounds with FBA Mtb inh; purified M. tuberculosis FBA, fluorescence read-out; inhibition, % at 1 µM; actives 78% (n = 5,600)
GDH-TPI counter-2: GDH-TPI coupling enzyme inhibitors, artefact control for M. tuberculosis FBA inhibitor project, biochemical, fluorescence, high throughput; GDH-TPI coupled enzyme counterscreen; actives 81% (n = 5,600); inhibition, % at 1 µM; AID 652141, 2013; shares compounds with FBA Mtb inh; in the data active = inhibition above about 10%
Large screens that a line does not name were inactive (follow-up assays come after a bar, where shown). This is a sample that favours compounds with a hit; in the whole collection about 3.8% have one here. Cut-off read from the data, not from the text of the source, unless noted: active = inhibition above about 27%; inactive = the rest.

C=CCOC(=O)Nc1c(C(=O)OC)[nH]c2ccc(Cl)cc12	FBA Mtb inh 40 (no result: Mtb hypoxia rep) | Mtb FBA confirm inactive | GDH-TPI counter-2 inactive
Cc1nn(C)cc1C=NNC(=O)C1(O)c2ccccc2-c2ccccc21	none (no result: FBA Mtb inh, Yp Topo-I inh, PrP 5UTR inh, PrPC surface inh, GDH-TPI counter-1)
COCCCNC(=S)N(CCO)Cc1cc2cc3c(cc2[nH]c1=O)OCO3	FBA Mtb inh 31 | Mtb FBA confirm active | GDH-TPI counter-2 active
O=C(C1=CC(c2ccc(Br)cc2)CC(OCc2ccc(CO)cc2)O1)N1CCN(Cc2ccc3c(c2)OCO3)CC1 (stereo unspecified)	none (no result: FBA Mtb inh, Yp Topo-I inh, PrP 5UTR inh, PrPC surface inh, GDH-TPI counter-1)
CC1CN(c2oc(Cc3cccc4ccccc34)nc2C#N)CC(C)O1 (stereo unspecified)	none
CCOC(=O)c1[nH]c2ccc(OC)cc2c1NC(=O)CN1CCSCC1	FBA Mtb inh 44 (no result: Mtb hypoxia rep) | Mtb FBA confirm 68 | GDH-TPI counter-2 52
Cc1cn(C2CCCCC2)c(=O)n(-c2ccccc2)c1=O	FBA Mtb inh 37 | Mtb FBA confirm active | GDH-TPI counter-2 177
CC(=O)Nc1cccc2c1C(=O)NC2=O	FBA Mtb inh 28 (no result: Mtb hypoxia rep) | Mtb FBA confirm 54 | GDH-TPI counter-2 43
CCn1cc(C2C(C(=O)Nc3cc(C)ccn3)=C(C)NC3=C2C(=O)CC(C)(C)C3)c(C)n1 (stereo unspecified)	FBA Mtb inh 52 | Mtb FBA confirm 104 | GDH-TPI counter-2 85
CNC(=O)c1cn2c3c(ccc(Cl)c3c1=O)OC(C)C2 (stereo unspecified)	FBA Mtb inh 37 | Mtb FBA confirm inactive | GDH-TPI counter-2 inactive
COc1ccc2c(c1)c(C=NNc1ccc(C(=O)O)cc1)c(C)n2C	none (no result: FBA Mtb inh, Yp Topo-I inh, PrP 5UTR inh, PrPC surface inh, GDH-TPI counter-1)
O=C(COc1ccc([N+](=O)[O-])cc1)NCc1cccnc1	none
COCCNc1nnc(SC(C)C(=O)Nc2ccc(-c3nc4ccc(C)cc4s3)cc2)s1 (stereo unspecified)	FBA Mtb inh 40 | Mtb FBA confirm active | GDH-TPI counter-2 active
CCCCCCC=NNc1nnc(Cc2ccccc2)c(=O)[nH]1	none (no result: FBA Mtb inh, Yp Topo-I inh, PrP 5UTR inh, PrPC surface inh, GDH-TPI counter-1)
Cc1ccnc(NS(=O)(=O)Cc2ccccc2)c1	FBA Mtb inh 44.5 | Mtb FBA confirm 103.4 | GDH-TPI counter-2 67.7
Cc1ccc2[nH]c(C(=O)NCCN3CCCC3)cc2c1	FBA Mtb inh 41.1 | Mtb FBA confirm 76.3 | GDH-TPI counter-2 63.2
CC(/C=C/C=C/c1ccccc1)=NNC(=O)C(O)c1ccccc1 (stereo unspecified)	none (no result: FBA Mtb inh, Yp Topo-I inh, PrP 5UTR inh, PrPC surface inh, GDH-TPI counter-1)
O=C(NN=Cc1ccccc1O)c1cccc2ccccc12	none (no result: FBA Mtb inh, Yp Topo-I inh, PrP 5UTR inh, PrPC surface inh, GDH-TPI counter-1)
Cc1ccc2nc(-c3ccc(NC(=O)CN4CCN(C(=O)c5ccco5)CC4)cc3)sc2c1	FBA Mtb inh 46 | Mtb FBA confirm active | GDH-TPI counter-2 active
CCN(CC)CCNC(=O)c1cc2c(=O)n(CC)c3ccccc3c2s1	FBA Mtb inh 72 | Mtb FBA confirm 42 | GDH-TPI counter-2 36
O=C(Nc1ccccn1)c1ccc(C(=O)c2ccccc2)cc1	none
FC(F)(F)c1cccc(-c2ccn3ncnc3n2)c1	FBA Mtb inh 33 | Mtb FBA confirm inactive | GDH-TPI counter-2 inactive
Cc1ccc(-n2nc(C)c3c(C)c(CCC(=O)NCc4ccccc4)c(C)nc32)cc1	none
O=C(Nc1ccc2oc(-c3cccc4ccccc34)nc2c1)c1ncn[nH]1	FBA Mtb inh 66, GDH-TPI counter-1 36 (no result: Mtb hypoxia rep) | Mtb FBA confirm 36 | GDH-TPI counter-2 29
CCOc1ccc2[nH]c(=O)c(CN(Cc3ccco3)C(CC)c3nnnn3Cc3ccccc3)cc2c1 (stereo unspecified)	FBA Mtb inh 27 (no result: Mtb hypoxia rep) | Mtb FBA confirm active | GDH-TPI counter-2 active
O=C(O)c1cccc(Nc2nc3ccccc3nc2NS(=O)(=O)c2ccccc2)c1	none
C(=C\c1ccco1)/C1=NN(c2ccccc2)C(c2ccco2)C1 (stereo unspecified)	FBA Mtb inh 40 (no result: PrPC surface inh) | Mtb FBA confirm active | GDH-TPI counter-2 active
CC(C)CC(NC(=O)c1nc[nH]c1C(=O)NC1CCN(C(=O)OC(C)(C)C)CC1)C(=O)OCc1ccccc1 (stereo unspecified)	none (no result: FBA Mtb inh, Yp Topo-I inh, PrP 5UTR inh, PrPC surface inh, GDH-TPI counter-1)
COC(=O)c1ccccc1Nc1ccccc1	none
COc1ccc(Nc2nc(Nc3ccc(OC)cc3)nc(SC3=NCCS3)n2)cc1	FBA Mtb inh 41 | Mtb FBA confirm 116 | GDH-TPI counter-2 77
O=C(CN(c1ccccn1)S(=O)(=O)c1ccccc1)NN=Cc1cccc([N+](=O)[O-])c1	none (no result: FBA Mtb inh, Yp Topo-I inh, PrP 5UTR inh, PrPC surface inh, GDH-TPI counter-1)
O=S(=O)(O)c1cccc2cccc(Nc3ccccc3)c12	FBA Mtb inh 95, GDH-TPI counter-1 31 | Mtb FBA confirm active | GDH-TPI counter-2 active
CCOc1ccc(N(CC(=O)Nc2c(C)cccc2C)S(=O)(=O)c2c(C)[nH]c(=O)[nH]c2=O)cc1	FBA Mtb inh 91 | Mtb FBA confirm 85 | GDH-TPI counter-2 53
Cc1ccc(-n2c(O)c(C=Nc3ccc4c(c3)OCO4)c3ccccc3c2=O)cc1C	none
Fc1cccc2sc(Nc3nc4cc5c(cc4s3)OCCO5)nc12	FBA Mtb inh 39 (no result: Mtb hypoxia rep) | Mtb FBA confirm inactive | GDH-TPI counter-2 inactive
O=C(O)c1ccc(N/N=C/c2ccc(C(F)(F)F)cc2)cc1	none (no result: Mtb hypoxia rep)
CC(=O)Nc1cccc(-c2ccnc3c2CC(C)(C(=O)NCc2ccc(N(C)C)cc2)O3)c1 (stereo unspecified)	none (no result: PrP 5UTR inh, Mtb hypoxia rep)
COC(=O)C1=CO[C@@H](OC2OC(CO)C(O)C(O)C2O)[C@@H]2[C@@H](C)[C@@H](O)C[C@H]12 (stereo partly specified)	none (no result: Mtb hypoxia rep)
O=C(Cc1cccs1)NC(Cc1c[nH]c2ccccc12)C(=O)O (stereo unspecified)	none
COc1ccc2cc(C#N)c(N3CCOCC3)nc2c1	FBA Mtb inh 37 | Mtb FBA confirm 66 | GDH-TPI counter-2 63
Cc1nc2ccccn2c1C(=O)NN=Cc1ccccc1[N+](=O)[O-]	none (no result: FBA Mtb inh, Yp Topo-I inh, PrP 5UTR inh, PrPC surface inh, GDH-TPI counter-1)
